In all, about 65,000 compounds went through this assay and about 2,100 (3.2%) showed an effect of 50% or more. The median lay at about -52%. This is one part of a sample in which strong results are shown more often than they occur.
system: Plasmodium falciparum; assay: Screen against P. falciparum Asexual Blood Stage (ABS), at 5uM; type: functional, Dd2; details: tested at 5 uM

| Structure (SMILES) | INHIBITION [%] |
| --- | --- |
| CN1CCN(c2ccccc2CNC(=O)CSC(F)(F)F)CC1 | 67.3 |
| CC(C)c1nc(CN2CCCCC2)cs1 | -114 |
| COCC(=O)N1CCC2(CC1)COc1ccccc1S(=O)(=O)N(C)C2 | -129 |
| c1cc(-c2nc(C3CCN(Cc4ccsc4)CC3)no2)ccn1 | -4.11 |
| CC(CNC(=O)c1cccnc1)Oc1ccc(F)cc1 (centres undefined) | -61.4 |
| CCCc1cc(C(=O)NC(COC)c2ccnn2C)no1 (centres undefined) | 4.52 |
| CCCN1CCCn2c(nc(CNC(=O)c3nccn3C)cc2=O)C1 | -91.8 |
| COCC(=O)N1CCC(c2nc3ccc(-c4ccncc4)cn3n2)CC1 | -48.7 |
| COCC(c1cccc(C(F)(F)F)c1)N(C)C(=O)c1cnccn1 (centres undefined) | 48.8 |
| CN1CCN([C@H]2CCN(C(=O)c3cc(Cl)cn3C)C[C@H]2CCCO)CC1 | -28.7 |
| c1ccc(OCCCNCc2cccs2)nc1 | 19.1 |
| O=C(c1ccco1)N1CCC2(CCCN(c3ncccn3)C2)C1 (centres undefined) | -59 |
| O=C(c1c[nH]c(=O)[nH]c1=O)N1CCCC(c2cnccn2)C1 (centres undefined) | -173 |
| CN(C)CC1(O)CCCN(c2nc(-c3ccccc3)no2)CC1 (centres undefined) | -61.2 |
| CCc1nc(CN2CCCN(c3nn4cc(C)nc4s3)CC2)no1 | -69 |
| CN1C(=O)CC(c2ccccc2)C12CCN(CC1CC1)CC2 (centres undefined) | 16.7 |
| Cc1noc(CN(C)CC2CCCN(CCc3ccc(Cl)cc3)C2)n1 (centres undefined) | -72.6 |
| CCCOc1ccc(CNc2cncc(-n3cccn3)n2)cc1 | -99.4 |
| Cc1ccc(CN2C[C@@H](C(=O)Nc3cccnc3)C[C@H]3OCC[C@H]32)o1 | -35.4 |
| CC(=O)c1cc(CN2CCCC2c2nc3ccc(C)cc3[nH]2)cs1 (centres undefined) | 50.3 |
| Cc1noc(C(C)C)c1C(=O)NCc1cccc(CN(C)C)c1 | -13.6 |
| CCN(CC)C(=O)C1CCCN1C(=O)c1cccc(-n2cnnn2)c1 (centres undefined) | -72.5 |
| CCc1cc(N2C[C@H](C3CC3)[C@@H](N)C2)nc(N2CCCC2)n1 | 69.6 |

| Structure (SMILES) | INHIBITION [%] |
| --- | --- |
| O=C(Cc1ccccc1)NCCNCc1cccc(O)c1 | 6.4 |
| c1nn(C2CCCCC2)cc1-c1cncn1CCCN1CCCCC1 | 62.1 |
| Fc1cccc(CNCC2OCCc3cn(CC4CCOCC4)nc32)c1 (centres undefined) | 17.8 |
| CCn1cc2c(n1)CN(Cc1sccc1C)CC2COCC1CC1 (centres undefined) | -6.58 |
| CCc1cnc(CN(C(C)=O)C2CCN(Cc3nccn3C)C2)o1 (centres undefined) | 51.5 |
| CC(c1ccc(Cl)cc1)N1CCN(CCS(C)(=O)=O)CC1 (centres undefined) | -38.8 |
| C[C@]1(O)CN(CC(=O)N2CCCC2)CC[C@@H]1Oc1cccc(F)c1 | 25 |
| CCOC1COC2(CCN(C(=O)c3cccc(C)n3)CC2)C1 (centres undefined) | -46 |
| Cc1ccc(C(C(=O)NC(C)(C)CN2CCCC2)N(C)C)cc1 (centres undefined) | 52 |
| Cc1nc2c(c(NC3CC3)n1)CCN(C(=O)CCO)CC2 | -79.7 |
| c1cncc(-c2noc(CNCC3CCCN3c3cccnn3)n2)c1 (centres undefined) | -92.3 |
| Fc1cccc(N2C[C@H]3CCN(c4cccnc4)C[C@H]3C2)c1 | 13.9 |
| Cc1nc(CNCC2CCCN2c2cccnn2)cs1 (centres undefined) | -34.2 |
| Clc1ccc2cccnc2c1CN1CCCC1Cn1cncn1 (centres undefined) | 53.7 |
| COCCn1c(-c2cccc(OC)c2)cnc1NC(=O)NCCC(C)C | -63.4 |
| Cc1cnn(CC2CCCN2Cc2nc3ccccc3nc2C)c1 (centres undefined) | -88.9 |
| O=C(Cc1ccncc1)N1CCC2(CC1)CC(c1ccccc1)CO2 (centres undefined) | -26.8 |
| CN(C)CCN1C(=O)CCC12CCN(Cc1cccs1)CC2 | 58.2 |
| Cn1cc(C(=O)NCCc2ccc(OC3CCCC3)cc2)ccc1=O | -53.4 |
| Cc1cc(S(=O)(=O)N2CC[C@@H](O)C2)c(Cl)cc1F | -123 |
| Cn1c(=O)cc(C(=O)NC(Cc2ccsc2)c2cccnc2)[nH]c1=O (centres undefined) | -41.8 |
| O=C(CNC(=O)c1cnccn1)Nc1ncc[nH]1 | -51.8 |
| c1cncc(COCc2nnc3n2CCN(Cc2ccco2)C3)c1 | -119 |

| Structure (SMILES) | INHIBITION [%] |
| --- | --- |
| COc1ccccc1C1(CNCc2ccc([S+](C)[O-])cc2)CC1 (centres undefined) | 69.5 |
| c1cncc(COc2ccccc2CNC2CCc3ncnn3C2)c1 (centres undefined) | -137 |
| O=C(CCN1C(=O)CCC1=O)Nc1ccc(OCC(F)(F)F)nc1 | -54.8 |
| CC(Cn1cncc1-c1cnn(C2CCCCC2)c1)N1CCCCC1 (centres undefined) | 13.6 |
| COc1cccc(C(=O)C2CCCN(c3cc(C#N)ccn3)C2)c1 (centres undefined) | -25.2 |
| COCC(=O)NC(C)c1sc(-c2ccccc2F)nc1C (centres undefined) | -22.6 |
| O=C(O)c1ccc(CC2CCN(Cc3ccc(-c4cc[nH]n4)o3)C2)cc1 (centres undefined) | -200 |
| CN(C(=O)Cn1nc(-c2ccccc2)ccc1=O)C1CCS(=O)(=O)C1 (centres undefined) | -30.2 |
| Cc1ccc(C(CNCc2ncc[nH]2)N2CCOCC2)s1 (centres undefined) | 34.5 |
| CN1CCCN(c2nccc(-c3cncnc3C3CCCCC3)n2)CC1 | 61.6 |
| CSc1nccc(N2CCC3(CCCN(CCc4ccccc4)C3)C2)n1 (centres undefined) | 50.1 |
| CN1CCN(c2ccc3ccc(C(=O)N4CCCO4)cn23)CC1 | 6.88 |
| CC(C)C(C(=O)N1CCCN(c2nccs2)CC1)n1cncn1 (centres undefined) | -114 |
| Cc1ccc(N2CCCC(NCc3nnc(-c4ccco4)o3)C2)nn1 (centres undefined) | 50.3 |
| CCCc1nc(N2CCCN(c3ccncc3)CC2)c2cnn(C)c2n1 | 65 |
| CCOCC(=O)NCC(Cc1cccc(F)c1)N1CCCCC1=O (centres undefined) | -88 |
| c1cnc(NC2COC3(CCN(Cc4ccoc4)CC3)C2)nc1 (centres undefined) | -27.7 |
| Cc1nc(C(=O)N(C)[C@@H]2CCC[C@@H](Oc3ccccc3)[C@@H]2O)co1 | -3.45 |
| COCCOCC(=O)Nc1ccc(F)cc1C | -33.5 |
| COc1c(CNC2(c3noc(C)n3)CCC2)c(C)nn1C | -55.5 |
| CN1CCCN(c2ccc(F)cc2CNC(=O)c2ccsc2)CC1 | 59.9 |
| Cc1ccc(OCc2nnc(SCC3CCCN(C)C3)o2)cc1 (centres undefined) | 29.8 |
| CCN(CC)C(CNCc1ccc(O)cc1)c1ccco1 (centres undefined) | 40.1 |
